Hit rate of the full screen: of about 5,500 compounds, about 2,000 (36%) were called active. Roughly 18% stayed inconclusive and do not appear here. The list shows a part of the results. Values without a mark were called inactive. Cut-off read from the data, not from the text of the source: active = normalized growth mostly below about 0.91 (no sharp cut-off); inconclusive = no clear call, values can overlap the other calls; inactive = mostly above about 0.92.
Experiment: chemical genetic growth profiling, strain panel (AID 1159580);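 note: tested at 20 µM; growth read once vehicle control cultures reached saturation at 30 °C; 1 = growth at the plate median or of vehicle wells; lower values mean less growth of the strain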
Settings: S. cerevisiae deletion strains, growth OD
[1] = locus YDL101C, strain DUN1, active compounds read low
[2] = locus YHR030C, strain SLT2, active compounds read low

## Cc1c(-n2cccc2)cc2c(c1[N+](=O)[O-])C(C)(C)CC2(C)C
Locus YAL013W, strain DEP1, active compounds read low
  normalized growth: 1.01
Locus YBR229C, strain ROT2, active compounds read low
  normalized growth: 1.01
Locus YCL061C, strain MRC1, active compounds read low
  normalized growth: 1.01
[1]
  normalized growth: 1.02
Locus YDR150W, strain NUM1, active compounds read low
  normalized growth: 1.02
Locus YEL061C, strain CIN8, active compounds read low
  normalized growth: 1
Locus YGR078C, strain PAC10, active compounds read low
  normalized growth: 1.02
[2]
  normalized growth: 1.05
Locus YHR087W, strain rtc3, active compounds read low
  normalized growth: 1.01
Locus YJL187C, strain SWE1, active compounds read low
  normalized growth: 1.02
Locus YJR043C, strain POL32, active compounds read low
  normalized growth: 1.01
Locus YJR075W, strain HOC1, active compounds read low
  normalized growth: 1.05
Locus YLR039C, strain RIC1, active compounds read low
  normalized growth: 1.06
Locus YLR058C, strain SHM2 (second series), active compounds read low
  normalized growth: 0.994
Locus YLR085C, strain ARP6, active compounds read low
  normalized growth: 1.01
Locus YLR262C, strain YPT6, active compounds read low
  normalized growth: 1.07
Locus YML094W, strain GIM5, active compounds read low
  normalized growth: 1.02
Locus YMR219W, strain ESC1, active compounds read low
  normalized growth: 1.02
Locus YMR263W, strain SAP30, active compounds read low
  normalized growth: 1
Locus YNL153C, strain GIM3, active compounds read low
  normalized growth: 0.998
Locus YNL298W, strain CLA4 (second series), active compounds read low
  normalized growth: 1.04
Locus YNL322C, strain KRE1, active compounds read low
  normalized growth: 1.02
Locus YNR030W, strain Alg12, active compounds read low
  normalized growth: 1.01
Locus YOL006C, strain TOP1, active compounds read low
  normalized growth: 1.03
Locus YPL055C, strain LGE1, active compounds read low
  normalized growth: 1
Locus YPL241C, strain CIN2, active compounds read low
  normalized growth: 1
Locus YPR135W, strain CTF4, active compounds read low
  normalized growth: 1.04

## N#CC(C#N)=NNc1ccc(-n2ccc(C(F)(F)F)n2)cc1
Locus YAR019C, strain CDC15, active compounds read low
  normalized growth: 0.871 (active)
Locus YBL105C, strain PKC1, active compounds read low
  normalized growth: 0.899 (active)
Locus YBR135W, strain CKS1, active compounds read low
  normalized growth: 0.893 (active)
Locus YBR136W, strain MEC1, active compounds read low
  normalized growth: 0.905
Locus YBR160W, strain CDC28, active compounds read low
  normalized growth: 0.902
Locus YDL017W, strain CDC7, active compounds read low
  normalized growth: 0.926
Locus YDL028C, strain MPS1, active compounds read low
  normalized growth: 0.923
[1]
  normalized growth: 0.88 (active)
Locus YDL108W, strain KIN28, active compounds read low
  normalized growth: 0.907
Locus YDL132W, strain cdc53, active compounds read low
  normalized growth: 0.76 (active)
Locus YDL214C, strain PRR2, active compounds read low
  normalized growth: 0.348 (active)
Locus YDR052C, strain DBF4, active compounds read low
  normalized growth: 0.876 (active)
Locus YDR054C, strain cdc34, active compounds read low
  normalized growth: 0.607 (active)
Locus YDR226W, strain ADK1, active compounds read low
  normalized growth: 0.917
Locus YDR477W, strain SNF1, active compounds read low
  normalized growth: 0.368 (active)
Locus YER123W, strain YCK3, active compounds read low
  normalized growth: 0.208 (active)
Locus YER133W, strain GLC7, active compounds read low
  normalized growth: 0.422 (active)
Locus YFL009W, strain cdc4, active compounds read low
  normalized growth: 0.876 (active)
Locus YFL029C, strain CAK1, active compounds read low
  normalized growth: 0.853 (active)
Locus YFR003C, strain YPI1, active compounds read low
  normalized growth: 0.927
Locus YFR019W, strain FAB1, active compounds read low
  normalized growth: 0.199 (active)
Locus YFR028C, strain CDC14, active compounds read low
  normalized growth: 0.899
Locus YGR040W, strain KSS1, active compounds read low
  normalized growth: 0.48 (active)
Locus YGR052W, strain FMP48, active compounds read low
  normalized growth: 0.31 (active)
Locus YGR092W, strain DBF2, active compounds read low
  normalized growth: 0.176 (active)
[2]
  normalized growth: 0.131 (active)
Locus YHR079C, strain IRE1, active compounds read low
  normalized growth: 0.175 (active)
Locus YHR082C, strain KSP1, active compounds read low
  normalized growth: 0.271 (active)
Locus YHR205W, strain SCH9, active compounds read low
  normalized growth: 0.595
Locus YIL147C, strain SLN1, active compounds read low
  normalized growth: 0.928
Locus YJL095W, strain BCK1, active compounds read low
  normalized growth: 0.204 (active)
Locus YJL128C, strain PBS2, active compounds read low
  normalized growth: 0.915
Locus YJL157C, strain FAR1, active compounds read low
  normalized growth: 0.329 (active)
Locus YJR016C, strain ILV3, active compounds read low
  normalized growth: 0.895 (active)
Locus YJR066W, strain TOR1 (second series), active compounds read low
  normalized growth: 0.225 (active)
Locus YJR066W, strain TOR1, active compounds read low
  normalized growth: 0.201 (active)
Locus YKL048C, strain ELM1, active compounds read low
  normalized growth: 0.321 (active)
Locus YKL067W, strain YNK1, active compounds read low
  normalized growth: 0.403 (active)
Locus YKL101W, strain HSL1, active compounds read low
  normalized growth: 0.349 (active)
Locus YKL193C, strain SDS22, active compounds read low
  normalized growth: 0.875 (active)
Locus YKL203C, strain TOR2, active compounds read low
  normalized growth: 0.283 (active)
Locus YLR113W, strain HOG1, active compounds read low
  normalized growth: 0.207 (active)
Locus YLR133W, strain CKI1, active compounds read low
  normalized growth: 0.383 (active)
Locus YLR403W, strain SFP1, active compounds read low
  normalized growth: 0.448 (active)
Locus YML070W, strain DAK1, active compounds read low
  normalized growth: 0.229 (active)
Locus YMR001C, strain CDC5, active compounds read low
  normalized growth: 0.883 (active)
Locus YMR205C, strain PFK2 (second series), active compounds read low
  normalized growth: 0.433 (active)
Locus YMR277W, strain FCP1, active compounds read low
  normalized growth: 0.865 (active)
Locus YNL006W, strain LST8, active compounds read low
  normalized growth: 0.914
Locus YNL020C, strain ARK1, active compounds read low
  normalized growth: 0.349 (active)
Locus YNL161W, strain CBK1, active compounds read low
  normalized growth: 0.884 (active)
Locus YNL183C, strain NPR1, active compounds read low
  normalized growth: 0.292 (active)
Locus YNL207W, strain RIO2, active compounds read low
  normalized growth: 0.875 (active)
Locus YNL222W, strain SSU72, active compounds read low
  normalized growth: 0.861 (active)
Locus YNL307C, strain MCK1 (second series), active compounds read low
  normalized growth: 0.379 (active)
Locus YOL078W, strain AVO1, active compounds read low
  normalized growth: 0.739 (active)
Locus YOL136C, strain PFK27, active compounds read low
  normalized growth: 0.202 (active)
Locus YOR061W, strain CKA2, active compounds read low
  normalized growth: 0.568 (active)
Locus YOR119C, strain RIO1, active compounds read low
  normalized growth: 0.419 (active)
Locus YOR231W, strain MKK1, active compounds read low
  normalized growth: 0.156 (active)
Locus YOR329C, strain SCD5, active compounds read low
  normalized growth: 0.924
Locus YPL031C, strain PHO85, active compounds read low
  normalized growth: 0.273 (active)
Locus YPL153C, strain RAD53, active compounds read low
  normalized growth: 0.157 (active)
Locus YPL204W, strain HRR25, active compounds read low
  normalized growth: 0.183 (active)
Locus YPL209C, strain IPL1, active compounds read low
  normalized growth: 0.897 (active)
Locus YPL256C, strain CLN2, active compounds read low
  normalized growth: 0.178 (active)
Locus YPR025C, strain CCL1, active compounds read low
  normalized growth: 0.89 (active)
Locus YPR106W, strain ISR1, active compounds read low
  normalized growth: 0.902
Locus YPR111W, strain DBF20, active compounds read low
  normalized growth: 0.878
Strain NNK1, active compounds read low
  normalized growth: 0.866 (active)
Strain TSCII, active compounds read low
  normalized growth: 0.861 (active)

Reference: PubChem BioAssay AID1159580 (chemical genetic matrix, 2015)
